# NS1 function inh: blocks influenza NS1 protein function; 270,000 tested, 0.4% active; Potency, µM (top dose mostly 46.1 µM), for the others: top-dose activity, positive = more growth; calls by dose curve; also: actives are rising curves; nearly all actives have a fitted effect of over 50% in size
#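 A cell-based growth assay was used: compounds that relieve NS1-induced slow growth of budding yeast raise OD600. Assay medium was yeast nitrogen base with ammonium sulphate and -URA supplement, pH 6.0, with 2% galactose.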
# Sm TGR inh: inhibitors of Schistosoma mansoni thioredoxin glutathione reductase. 360,000 tested, 3% active. purified TGR, DTNB reduction, TNB absorbance 405 nm. Q962Y6. AID 485364. Potency, µM (titrated, usually from 114 µM), for inactives: at the top dose activity change, negative = inhibition, most hits filed as inhibitors; also: % is scaled to controls: 0 for no effect and ±100 for the full control effect; nearly all actives have a fitted effect of over 60% in size
#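 TGR 20 nM + NADPH 100 uM (dispensed conc.), cpd preinc 15 min RT; start with NADPH (500 uM addition) then DTNB (15 mM addition). Kinetic TNB absorbance, 405 nm filter. Four-parameter Hill fit across titration.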
# LmPK inh: LmPK (Leishmania mexicana) enzyme inhibition; Potency, µM (highest dose often 57.5 µM), for inactives: top-dose activity change, negative = inhibition, hits mostly inhibitors; 290,000 tested, 0.37% active; purified LmPK, Kinase-Glo ATP luminescence, 1 h; also: % is scaled to controls: 0 for no effect and ±100 for the full control effect
# Target sequence (Q27686 whole entry, looked up): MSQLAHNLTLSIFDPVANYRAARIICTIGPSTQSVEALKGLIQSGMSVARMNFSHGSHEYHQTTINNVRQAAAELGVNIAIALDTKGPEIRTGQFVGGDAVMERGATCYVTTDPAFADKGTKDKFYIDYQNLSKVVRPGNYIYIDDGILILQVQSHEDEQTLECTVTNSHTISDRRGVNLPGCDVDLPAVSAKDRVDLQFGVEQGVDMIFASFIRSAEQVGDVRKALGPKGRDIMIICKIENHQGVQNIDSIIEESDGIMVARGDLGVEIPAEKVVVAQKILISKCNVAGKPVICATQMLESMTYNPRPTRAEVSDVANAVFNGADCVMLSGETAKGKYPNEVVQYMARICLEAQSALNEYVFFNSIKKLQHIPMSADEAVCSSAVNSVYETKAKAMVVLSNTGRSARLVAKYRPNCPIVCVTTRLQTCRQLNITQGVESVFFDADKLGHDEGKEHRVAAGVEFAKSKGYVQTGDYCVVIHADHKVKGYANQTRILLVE
#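 In 50 mM imidazole pH 7.2 with 7 mM MgCl2, LmPK (0.1 nM) turned over PEP (0.5 mM) and ADP (0.1 mM) for 1 h at room temperature. Luciferase read-out of ATP.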
# RE007 growth inh: less growth of the S. pombe RE007 Vpr strain; 360,000 tested, 0.21% active; S. pombe RE007 Vpr strain, BacTiter-Glo ATP luminescence, 24 h; Potency, µM (highest dose often 92.2 µM), for inactives: at the highest dose activity change, negative = less growth, actives largely listed as inhibitors; AID 651644; active = well fitted falling curve with a large enough effect; inconclusive = small, poorly fitted or top-dose-only effect; inactive = no such curve, though single readings can be large or run the other way; also: % is scaled to controls: 0 for no effect and ±100 for the full control effect; nearly all actives have a fitted effect of over 50% in size
#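 Fission yeast RE007 carrying one integrated HIV-1 vpr copy, seeded at OD 0.01 in PMG+AL medium with 23 nL pinned compound. Grown 24 h at 30 degrees; viability read by BacTiter-Glo luminescence after 5 min.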
# SARS PLP yeast: blocks SARS-CoV papain-like protease in a yeast assay. S. cerevisiae expressing SARS-CoV PLpro, growth rescue. Potency, µM (doses to about 32.9 µM), for the others: at the top dose activity, positive = growth rescue, most hits filed as activators. 330,000 tested, 0.19% active. AID 485353; calls by dose curve; also: 0% is about no effect; nearly all actives have a fitted effect of over 55% in size
# TbPYK inhibitor: blocks Trypanosoma brucei pyruvate kinase | Q57TT1 | TbPYK enzyme, Kinase-Glo Plus ATP luminescence, 45 min | Potency, µM (highest dose often 76.8 µM), inactives show top-dose activity, negative = inhibition, hits mostly inhibitors | 410,000 tested, 0.12% active | AID 624173; also: % is scaled to controls: 0 for no effect and ±100 for the full control effect; nearly all actives have a fitted effect of over 50% in size
#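 Readout: single end-point luminescence (Kinase-Glo Plus, 10 min). Reaction conditions were TbPYK/substrate plus 130 uM ADP, 45 min at RT, pH 7.2 TEA buffer. No-enzyme wells served as controls, and data were normalized before concentration-response fitting.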
# Numbers without * were called inactive; ? = inconclusive; . = not tested or not shown; ! = not active in a repeat; [ ] = remark or other dose. Compounds with a hit are over-represented: about 3.3% of the library has one in this group of screens. Unless noted, calls follow the shape of the dose curve; as a rule, active = well fitted curve in the direction sought with a large enough effect; inconclusive = small, poorly fitted or top-dose-only effect, or another doubt; inactive = no such curve, though single readings can be large; an effect the other way counts as inactive or inconclusive. Potency is read from the fitted curve at half-maximal effect.
SMILES,NS1 function inh,Sm TGR inh,LmPK inh,RE007 growth inh,SARS PLP yeast,TbPYK inhibitor
CCc1ccc(NC(=O)C(NS(=O)(=O)c2cccs2)C(C)C)cc1 (configuration not stated),.,4%,.,.,.,-6%
COc1ccc(C2=CSC3=C(C(=O)c4cccc(S(=O)(=O)N(C)C)c4)CCN23)cc1,16%,1µM*,-4%,0%,-7%,?
COC(=O)c1ccc(CC(=O)c2c(C)cc(O)cc2O)o1,3%,22µM*,5%,5%,-1%,-23%
C[C@@]12C[C@H](O)C3[C@H](CCC4=CC(=O)CC[C@]43C)[C@H]1CC[C@@H]2c1csc(N)n1 (some centres not stated),-11%,.,.,.,.,.
O=C(Nc1ccc(Br)cc1)C1CCCN1S(=O)(=O)c1ccc(F)cc1 (configuration not stated),.,-3%,.,.,.,5%
COc1cccc(CNCCc2ccc3c(c2)OCO3)c1OC,-2%,40µM*,-1%,-14%,2%,8%
O=C(CN1CC(=O)Nc2ccccc21)Nc1ccc(F)c(F)c1,.,32µM*,7%,-17%,0%,-3%
O=C(Oc1ccc([N+](=O)[O-])cc1)c1cncc(Br)c1,3%,18µM*,-2%,24%,-18%,-13%
COC(=O)CNC(c1ccccc1)c1cc(C)ccc1NC(=O)CNC(=O)OCc1ccccc1 (configuration not stated),-26%,-8%,2%,1%,-5%,0%
CC(=O)N(C(C)=O)n1c(C)nc2sc3c(c2c1=O)CCCC3,7%,.,4%,25%,-1%,1%
Cc1ccc(NCCC(=O)c2ccc(Cl)cc2)cc1,-7%,6.3µM*,1%,8%,-1%,3%
CC(/C=C/c1ccc(Cl)o1)=C\C(=O)O,-200%,8.9µM*,-11%,-14%,-4%,-6%
O=C(CCSc1nc(-c2ccco2)cc(C(F)(F)F)n1)NCC1CCCO1 (configuration not stated),-1%,9%,-2%,17%,26%,-11%
CCOC(=O)/C=C/C(=O)Nc1ccc(S(=O)(=O)Nc2cc(C)on2)cc1,3%,11µM*,-2%,-10%,-3%,1%
CCOC(=O)Cn1cnc2c(nnn2-c2cccc(OC)c2)c1=O,4%,0%,5%,.,-1%,-6%
O=c1[nH][nH]c(-c2ccccc2)c1-c1ccccc1,.,.,.,7%,.,-9%
CCCN(CCC)S(=O)(=O)c1ccc(C(=O)N2CCn3c4c(c5cc(C)ccc53)CCCC42)cc1 (configuration not stated),.,7%,.,.,.,-2%
CCCc1cc(=O)n2c(C(=O)Nc3ccc(OCC)cc3)c(C(=O)Nc3ccc(C)cc3)sc2n1,.,8%,.,.,.,-7%
COc1cc(-c2cc(C(=O)Nc3cccc(S(=O)(=O)N(C)C)c3)c3ccccc3n2)cc(OC)c1OC,10%,3%,-1%,-17%,3%,-2%
Cc1ccc(NC(=O)CSc2nc(-c3ccco3)nc3cc(=O)[nH]n23)cc1C,.,22µM*,.,.,.,-4%
COc1ccc(NC(=O)CSc2nc(-c3ccco3)nc3cc(=O)[nH]n23)cc1,.,10µM*,.,.,.,0%
O=C(CSc1nc2ccccc2c2nc(-c3ccccc3)nn12)Nc1ccc(F)cc1,.,5%,.,.,.,-6%[15.4 µM]
Cc1ccc(/C=C/C(=O)NCc2ccccn2)o1,25%,18µM*,1%,1%,2%,?
O=C(/C=C/c1ccccc1)N(Cc1cccc(Cl)c1)C1CCS(=O)(=O)C1 (configuration not stated),-2%,-6%,5%,-6%,1%,3%
Cc1ccccc1NC(=O)c1ccc(N(Cc2ccccc2)S(C)(=O)=O)cc1,.,-1%,.,.,.,2%
SMILES,NS1 function inh,Sm TGR inh,LmPK inh,RE007 growth inh,SARS PLP yeast,TbPYK inhibitor
CC(=O)N1CCN(S(=O)(=O)c2cccc(C(=O)N(C)Cc3ccc(C)o3)c2)CC1,.,40µM*,.,5%,-1%,-19%
CS(=O)(=O)Nc1nc2n(n1)C(c1ccccc1)C=C(c1ccc(Br)cc1)N2 (configuration not stated),16%,22µM*,-1%,10%,3%,-13%
O=C(NCc1ccccc1)C(C1CC1)n1c(CSCCOc2ccccc2)nc2ccccc21 (configuration not stated),.,.,.,9%,.,.
CC(=O)NC(CCS(C)(=O)=O)C(=O)Nc1cccc(C(C)=O)c1 (configuration not stated),0%,45µM*,-1%,7%,-2%,-4%
COc1cccc(NC(=O)Cn2c(CCC(=O)O)ccc2-c2cccs2)c1,.,-20%,1%,6%,1%,0%
CC(C)CC(=O)Nc1c(C(=O)N2CCN(c3ccccc3F)CC2)oc2ccccc12,.,0%,.,.,.,1%
Cc1ccc(NC(=O)c2nc(S(=O)(=O)Cc3ccccc3)ncc2Cl)cc1,-101%,3.2µM*,-4%,-8%,-18%,6%
CCOC(=O)N1CCC(NC(=O)c2cnn(-c3cccc(F)c3)c2-n2cccc2)CC1,.,-2%,.,.,.,-2%[15.4 µM]
Cc1csc(NC(=O)c2cn3ccccc3n2)n1,.,2%,14µM*,?,-17%,?
CCOc1ccc(C2=C(C(=O)CC)Sc3nncn3N2C(=O)CC)cc1,.,-31%,.,.,.,2%
CCN(CC)S(=O)(=O)c1ccc2c(c1)N(CC(=O)Nc1cccc(C#N)c1)C(=O)CO2,.,5%,.,.,.,1%
O=C(OCC(=O)N1CCN(C(=O)c2ccco2)CC1)c1cc(-c2ccco2)nc2ccccc12,22%,5µM*,1%,2%,-8%,?
Cc1ccc(S(=O)(=O)Cc2nc(-c3ccc(C(=O)NCc4ccccc4F)cc3)oc2C)cc1,.,7.9µM*,.,.,.,.
COc1cc(Nc2nc(-c3ccccc3)c3cc(C)ccc3n2)cc(OC)c1OC,-9%,40µM*,2%,4%,-4%,-13%
O=C(O)c1cc(-c2ccco2)nn1-c1cccc(Cl)c1,8%,63µM*,7%,-15%,7%,-4%
Cc1ccc(-c2nn(-c3cccc(F)c3)cc2CN(Cc2nccn2C)C(C)C)o1,6%,20µM*,3%,-1%,-3%,-7%
COc1ccccc1NC(=O)c1cnc(SCC(=O)N2CCOCC2)n(C)c1=O,.,-1%,.,.,.,0%
N#Cc1c(N2CCN(C(=O)c3ccco3)CC2)nc(-c2ccccc2)c2c1CCCC2,16%,1%,2%,3%,-25%,4%
Nc1nc(CCl)nc(Nc2ccc3ccccc3c2)n1,2%,16µM*,-5%,13%,-1%,10%
CCc1ccc(OC(C)c2nc(-c3ccc(-n4cccc4)cc3)no2)cc1 (configuration not stated),.,-5%,.,.,.,1%

# Screening data as filed in PubChem BioAssay.
